# Data from the supplement of paper PMC6555819.
# How the values were obtained:
# Test in all cases: PBM binding z-score (relative to random genomic background probes); higher = stronger binding; sequences stand for … in GC…GCGATTGACAGCGTAGAATGAAGG
# [1] = tested on: FXR:RXRa (NR concentration 270 nM, RXRa partner concentration 90 nM)
# In short: (§1)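 The probes on custom Agilent 4×180K protein-binding microarrays were double-stranded, with 34-nt variable regions bearing direct-repeat seeds, single-nucleotide variants, half-site ablations and random human genomic background sequences. Incubation lasted 1 h with ligand-free nuclear receptor dimers in PBS pH 7.4, 2% milk, 0.02% Triton X-100, 1 mM DTT, 0.2 mg/mL BSA and 0.4 mg/ml salmon testes DNA. Antibodies against each partner (one per run) detected bound dimers, and fluorescence scans were regression-normalized. Binding z-scores take the random background probes as reference.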
# [2] = tested on: LXRa:RXRa (NR concentration 270 nM, RXRa partner concentration 90 nM)
# In short: as §1
# [3] = tested on: LXRa homodimer (NR concentration 270 nM)
# In short: as §1
# [4] = tested on: LXRb:RXRa (NR concentration 270 nM, RXRa partner concentration 90 nM)
# In short: as §1
# [5] = tested on: LXRb homodimer (NR concentration 270 nM)
# In short: as §1
# [6] = tested on: PPARa:RXRa (NR concentration 270 nM, RXRa partner concentration 90 nM)
# In short: as §1
# [7] = tested on: PPARg:RXRa (NR concentration 180 nM, RXRa partner concentration 90 nM)
# In short: as §1
# [8] = tested on: PPARg:RXRa 270nM:90nM, anti-RXR (NR concentration 270 nM, RXRa partner concentration 90 nM)
# In short: as §1
# [9] = tested on: PPARg:RXRa 30nM:10nM, anti-RXR (NR concentration 30 nM, RXRa partner concentration 10 nM)
# In short: as §1
# [10] = tested on: PPARg:RXRa 90nM:30nM, anti-RXR (NR concentration 90 nM, RXRa partner concentration 30 nM)
# In short: as §1
Sequence,PBM binding z-score [1],PBM binding z-score [2],PBM binding z-score [3],PBM binding z-score [4],PBM binding z-score [5],PBM binding z-score [6],PBM binding z-score [7],PBM binding z-score [8],PBM binding z-score [9],PBM binding z-score [10]
TCATATAGCTAATACAGGTGAAAGTCGGCATCTA,0.322,0.835,0.0705,0.543,-0.0868,1.17,0.706,1.77,3.13,2.35
CCTAGCAGGCCAGGGTCATTCAAGCATTTCGCTT,2.69,2.29,-0.0917,2.54,-0.65,3.66,0.697,1.82,-0.631,0.991
ACTTACAGGTCAACGAGGTTATAGCACGCGTATA,6.79,5.97,3.32,4.66,1.8,5.76,5.5,5.63,2.14,4.37
TTACCAAGGTGACGGTCGTTGATCCCTCTGTAGA,1.07,0.963,-0.313,0.464,-0.534,1.5,0.654,1.29,0.738,0.929
GCTAGTAGATCAAGGTTAAGAAAGACTAAGCTAA,0.0668,0.637,-0.651,0.372,-0.999,1.46,1.22,2.22,0.524,1.57
ATCTCTAGGTAAGACTCAGTTCGGTGAAGAACGC,0.336,0.318,0.624,0.144,0.85,-0.0565,-0.0259,0.127,-0.00912,0.104
GCATATAGGTAATACAAGGTGAAACTCCGATTGT,1.27,2.79,0.554,0.988,-0.38,1.83,1.5,1.04,0.514,0.842
CCTAACGGGTCACTCCAGGTTATAGCATCGGAGT,3.94,7.24,1.46,4.81,0.101,3.5,2.32,2.54,0.338,1.43
GCTGCTATGTCAACTGATGGTCAGCTAAAGCTCG,-0.296,-0.497,-0.849,-0.37,-0.729,-0.283,-0.143,-0.387,-0.655,-0.456
CCGACTGGGGCAGAAAGATTACCATACCATCCGG,-0.557,-0.807,-0.423,-0.639,-1,-0.291,0.958,-0.112,-0.469,-0.456
ACTTACGGGTCAACGTGGTTATAGCACGCGTATA,6.4,4.01,0.422,3.75,0.534,5.52,5.08,5.39,1.88,4.03
AGAACGAAGGCACGCTGAGTTGATAGCAGAGTAG,-0.877,-0.66,-0.838,-1.06,-0.997,-0.367,0.622,-0.693,-0.318,-0.476
CCCGCTAGGTCAATGGTCAGCTAAAGCAGCTCGC,3.1,2.28,-0.0501,1.61,0.293,3.18,5.11,5.22,3.41,5.01
CCAGACAAGTGAAAGGTAACTCAGTCTGGTACGC,-0.0838,0.254,-0.234,0.206,-0.315,1.07,1.42,2.61,0.692,1.77
GGAACGGGGGCAAAGTTGATAGCATCTGTCGACG,3.75,3.32,0.259,4.64,6.22,5.56,9.31,8.52,9.53,9.94
AGAATGAGGTTACCAACGATCAGGGAAACGCTTG,1.58,5.96,-0.334,2.43,-0.375,3.66,2.78,2.43,0.844,1.7
ATCTCTAGGTAAGACTCAGTTCAGGGAAGAACGC,0.579,0.883,0.863,0.68,1.19,0.432,0.216,0.397,0.337,0.289
AGTCAAAATTCAGGACGAGGTAACGTAAAGCACG,0.194,-0.186,0.224,-0.188,-0.336,0.0316,0.944,0.294,0.281,0.217
CCTACTGGGCCACGAACGGTCATTGATTCAGTGA,0.0231,1.38,0.691,-0.0702,-0.838,0.858,1.47,1.36,-0.262,0.515
ATCTCTAGGCAACCAAGTTCAGTGAATGCCGAAC,0.291,0.227,0.263,0.113,0.281,0.303,0.114,0.0403,-0.317,0.0136
CCTACAGGGCCAAAAAGGTCATTGATGCCGATAA,4.22,4.32,2.83,4.2,0.284,4.61,1.51,2.74,0.52,1.49
GGAACGAGGGTATTCGAGTTGATAGCATGGCGAT,0.27,2.1,-0.446,-0.313,-1.2,-0.309,0.371,-0.244,-0.476,-0.646
CAAACTAGGTCACGAAAGGTCACAGTCGAATGAC,6.73,7.6,5.88,6.82,1.64,6.62,10.1,8.34,6.6,8.57
AGAACGAGGGGACGCTGAGTTGATAGCAGAGTAG,-0.308,-0.353,-0.679,-0.522,-0.449,-0.232,0.607,0.0813,-0.0641,-0.258
